# Most compounds without a hit are left out; they make up all but 7.4% or so of the library.
# Rab9 prom act: Rab9 promoter activation; Potency, µM (top dose mostly 9.22 µM), for inactives: at the highest dose activation, negative = inhibition, most hits filed as activators; Huh7 Rab9 promoter-luciferase reporter, luminescence, 24 h; AID 485297; 2.8% of 320,000 active; note: % of control where 0% means no effect; nearly all actives have a fitted effect of over 60% in size
#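 Huh7 cells stably carrying a Rab9 promoter-luciferase reporter, 1500 cells per well in OP-MEM I with 10% FBS, treated with compound 24 hours at 37C. Luciferase activity read by luminescence after 10 minutes with Amplite reagent.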
# ELG1 genotoxic: induces genotoxicity in HEK293T cells with luciferase-tagged ELG1; Potency, µM (doses to about 46 µM), for the others: at the top dose activity change, positive = activation, actives largely listed as activators; 1.3% of 330,000 active; HEK293T ELG1-luciferase reporter, luminescence, 16 h; note: % of control where 0% means no effect; nearly all actives have a fitted effect of over 60% in size
#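 Reporter readout depends on ELG1 protein level, which increases with genetic stress. After 16 hr compound exposure at 37 °C, luciferase activity was quantified using ONE-Glo.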
# NPC1 promoter act: NPC1 promoter activation; 2.4% of 320,000 active; Huh7 NPC1 promoter luciferase reporter, 24 h; Potency, µM (titrated, usually from 9.22 µM), inactives show top-dose activation, actives largely listed as activators; note: % of control where 0% means no effect; nearly all actives have a fitted effect of over 60% in size
#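 Stably transfected Huh7 (NPC1 promoter→luciferase), 1500 cells/well in Opti-MEM + 10% FBS, 2 h settle, then compound 24 h at 37 °C. Luminescence after 10 min with Amplite reagent.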
# Luc counter: counter-screen: inhibitors of Kinase-Glo firefly luciferase | Kinase-Glo luciferase, ATP luminescence, 8 min | Q27757 | Potency, µM (doses to about 38.3 µM), inactives show at the top dose activity change, negative = inhibition, most hits filed as inhibitors | 0.28% of 200,000 active; note: % is set by controls: 0 for no effect and ±100 for the full control effect; nearly all actives have a fitted effect of over 60% in size
#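 Compound is pinned into ATP-containing buffer (10 uM ATP, imidazole pH 7.2, 7 mM MgCl2). Kinase-Glo luciferase reagent is then added. Light output is recorded following an 8-min room-temperature incubation.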
# FLuc counter: inhibits or activates purified firefly luciferase, miR-21 counter-screen; purified FLuc, Km substrates, luminescence inhibition; Potency, µM (titrated, usually from 57.5 µM), inactives show top-dose activity change, negative = inhibition, hits mostly inhibitors; 6.9% of 360,000 active; AID 588342;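 note: plate controls were vehicle for no effect and reference inhibitor for full effect; nearly all actives have a fitted effect of over 55% in size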
# Target sequence (P08659 whole entry, looked up): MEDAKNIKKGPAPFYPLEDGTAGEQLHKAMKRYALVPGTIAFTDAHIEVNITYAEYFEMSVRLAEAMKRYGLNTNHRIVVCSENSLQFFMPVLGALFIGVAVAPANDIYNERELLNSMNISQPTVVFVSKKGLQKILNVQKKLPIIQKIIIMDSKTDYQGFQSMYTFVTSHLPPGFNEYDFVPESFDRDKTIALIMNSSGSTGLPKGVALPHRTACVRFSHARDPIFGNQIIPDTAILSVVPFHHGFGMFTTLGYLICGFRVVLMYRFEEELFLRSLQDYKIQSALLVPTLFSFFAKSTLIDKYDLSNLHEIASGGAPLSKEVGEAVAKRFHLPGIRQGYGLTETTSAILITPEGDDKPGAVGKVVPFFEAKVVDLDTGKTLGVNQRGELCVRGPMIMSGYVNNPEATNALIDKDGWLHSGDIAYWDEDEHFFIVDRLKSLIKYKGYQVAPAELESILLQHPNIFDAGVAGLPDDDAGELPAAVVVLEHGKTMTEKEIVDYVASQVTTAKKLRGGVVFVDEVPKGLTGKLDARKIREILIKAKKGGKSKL
#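 Purified P. pyralis luciferase (10nM final) with 10uM D-luciferin and 10uM ATP (Km levels) in 50mM Tris acetate pH 7.5, 10mM Mg acetate, 0.01% Tween-20, 0.05% BSA; qHTS 6-point titration, ~60 µM downward; luminescence read.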
# SMN2 splice enh: enhancers of SMN2 splice variant expression; Potency, µM (top dose mostly 46.1 µM), inactives show top-dose activity change, positive = activation, actives largely listed as activators; 2.8% of 210,000 active; HEK293 SMN2-luciferase splicing reporter, luminescence, 30-36 h; AID 1458; note: % of control where 0% means no effect; nearly all actives have a fitted effect of over 55% in size
#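 HEK293 cells carry an SMN2 minigene-luciferase reporter in which exon 7 inclusion puts luciferase in frame. Cells were seeded at 2000 cells/well, attached for 10-12 hours, then exposed to compounds for 30-36 hours at 37C before ONE-Glo luminescence.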
# An asterisk follows results filed as active; ? = inconclusive; / = no result shown; [ ] = remark or other dose. Calls come from the whole dose curve; as a rule, active = well fitted curve in the direction sought with a large enough effect; inconclusive = small, poorly fitted or top-dose-only effect, or another doubt; inactive = no such curve, though single readings can be large; an effect the other way counts as inactive or inconclusive. Potency is the fitted concentration of half-maximal effect.
SMILES,Rab9 prom act,ELG1 genotoxic,NPC1 promoter act,Luc counter,FLuc counter,SMN2 splice enh
COc1ccc(NC(=O)c2ccco2)cc1NC(=O)c1ccccc1F,1%,3%,0%,/,-12%,/
Cc1ccc(Nc2nc(N)nc(CSCCO)n2)cc1,2µM*,?,?,0%,24µM*,?
CCCOc1ccc(C2C(=O)N(C3CCC(C)CC3)CC(=O)N2Cc2cccc(OC)c2)cc1OC (stereo not drawn),/,/,/,/,-2%,/
CS(=O)(=O)c1ccc(Cl)c(NC(=O)c2cccc(-n3cnnn3)c2)c1,0%,-1%,1%,/,-5%,/
CCC(C(=O)O)n1nnc(-c2ccc(OCc3ccccc3)c(OC)c2)n1 (stereo not drawn),15%,-2%,-2%,/,6%,/
O=C(COc1ccccc1C(=O)N/N=C\c1ccc(O)c(O)c1)N/N=C/c1ccc(O)c(O)c1,-9%,0%,-5%,-4%,6.7µM*,?
Cc1ccnc(NC(=O)c2ccc3c(c2)NC(=O)C(C)S3)c1 (stereo not drawn),0.63µM*,?,0.71µM*,/,1.9µM*,/
O=c1ccccn1CCOc1ccc(Cl)cc1,14%,-2%,11%,/,-9%,/
Cc1nc(-c2ccc(NC(=O)c3ccccc3C)cc2)cs1,1.6µM*,13%,1.4µM*,-15%,3.4µM*,/
O=C1[C@@H](Oc2ccccc2)[C@@H](c2cccnc2)N1c1ccccc1,/,-7%,/,/,/,/
O=C(CN1CCCCC1)Nc1nc(-c2ccccc2)cs1,22%,?,?,/,21µM*,/
O=C(CCCN1C(=O)/C(=C/c2ccccc2Cl)SC1=S)Nc1cccnc1,-32%,-10%,-22%,/,13µM*,/
COc1ccc(NC(=O)c2ccccc2NS(=O)(=O)c2ccc(C)cc2)c([N+](=O)[O-])c1,3%,-2%,-5%,2%,-9%,-56%
C=CCn1c(SCC(=O)NCC)nnc1-c1cc2c(s1)CCC(CC)C2 (stereo not drawn),22%,?,5%,8%,12µM*,?
C=C1C=C(C(F)F)n2ncc(C(=O)NCCc3ccc(OC)c(OC)c3)c2N1,/,/,/,/,4%,/
COc1ccccc1C(=O)NNC(=O)c1ccccc1,?,8.2µM*,2.5µM*,/,9.5µM*,/
CN(C)C1(CNC(=O)COc2ccc([N+](=O)[O-])cc2)CCCCC1,/,/,/,/,-6%,/
CC(=O)c1ccc(OC(C)C)c(Cc2c(O)nc(N)[nH]c2=O)c1,-1%,4%,-5%,-1%,0%,0%
Cc1ccc(NC(=O)Cn2c(=O)n(Cc3ccc4c(c3)OCO4)c(=O)c3ccc(C(=O)NC4CCCCC4)cc32)cc1,/,/,/,/,1%,11%
CCOC(=O)c1sc(=NC(=O)c2ccco2)n(C)c1C,?,4%,-12%,-4%,15µM*,14µM*
Cc1oc(-c2cccc(C(F)(F)F)c2)nc1CN1CCOCC1,?,?,13%,-2%,27µM*,/
CCOc1ccccc1-c1cc(C(=O)N/N=C/c2ccc(O)c(OC)c2)c2ccccc2n1,3%,-14%,0%,12%,-5%,25µM*
N#Cc1c(/N=C/c2cccnc2)sc2c1CCCC2,-4%,3%,-3%,/,2.7µM*,/
C=CC[C@H](CC(=O)NCCO)C(=O)NC[C@@H](OC(=O)[C@H](CC=C)CC(=O)OC(C)(C)C)c1ccccc1,/,1%,/,/,/,/
Cc1cc(C)n2nc(SCc3nnc(SCc4ccccc4C)s3)nc2n1,-2%,-6%,0%,0%,?,-23%
SMILES,Rab9 prom act,ELG1 genotoxic,NPC1 promoter act,Luc counter,FLuc counter,SMN2 splice enh
NC(=O)C1CCN(C(=O)c2cc3c(s2)CCCCC3)CC1,3.5µM*,18%,?,/,?,/
CC(C)(C)c1nnc(NC(=O)c2ccc(Cl)nc2)s1,4.5µM*,16%,23%,9%,?,/
Cc1nc(NC(=O)c2ccc(Cl)cc2)sc1-c1csc(Nc2cccc(F)c2)n1,0%,-3%,14%,2%,11µM*,-9%
COc1ccc(C(=O)N2CCN(c3ncccn3)CC2)cc1[N+](=O)[O-],17%,1%,3%,/,0%,/
CC(C)Oc1ccc(Nc2ncnc3ccccc23)cc1,3.2µM*,?,3.5µM*,-4%,17µM*,13µM*
COc1ccc(/C=N\NC(=O)c2cc3c(ccc4ccccc43)o2)cc1O,-1%,-9%,-2%,/,12µM*,/
CCCOc1cccc(C(=O)N/N=C/c2ccoc2)c1,23%,?,6%,/,13µM*,/
COc1ccc(C2CCCN2C(=O)Nc2ccccc2)cc1OC (stereo not drawn),-3%,2%,-3%,0%,-3%,-19%
COc1cc(NC(=O)c2ccc3c(Cl)c4c(nc3c2)CCC4)cc(OC)c1OC,/,/,/,/,?,6%
Cc1ccccc1C(=O)Nc1ccc(N2CCCC2)cc1,?,1%,?,?,9.5µM*,/
COc1ccc(C2CN=NC23CCc2ccccc2C3=O)cc1 (stereo not drawn),1%,2%,-3%,/,17µM*,/
CC1(C(=O)Nc2cccc(-n3cnnn3)c2)Cc2ccccc2C(=O)O1 (stereo not drawn),/,-1%,/,/,/,/
Cc1ccc(C(=O)NCCc2ccncc2)cc1,?,?,?,2%,21µM*,?
O=C(NC1CCC(O)CC1)c1cccc2cccnc12 (stereo not drawn),-4%,9%,5%,/,5%,/
O=C(Cc1ccc(Cl)cc1)Nc1cccc(C(=O)Nc2ccccc2C(=O)O)c1,-7%,1%,-4%,/,-19%,/
CC(C)[C@@H](CO)NS(=O)(=O)c1ccc(Br)cc1F,/,1%,/,/,/,/
COc1ccc(N(C)C(=O)c2cc3c(s2)-c2ccccc2OC3)cc1,/,/,/,/,?,-24%
CCn1cc(SCC(=O)N2CCOCC2)c2ccccc21,?,18µM*,?,0%,?,?
CCOc1ccc(OCCOC(=O)CN2C(=O)NC3(CCCC3)C2=O)cc1,1%,0%,-2%,/,2%,/
Cc1ccc2nc(/C(C#N)=C/c3ccc(-c4cccc(Cl)c4)o3)[nH]c2c1,/,/,/,/,-17%,-1%
Cc1ccc(OCCCn2c(-c3ccc(Cl)cc3)nc3ccccc3c2=O)c(C)c1,/,/,/,/,-9%,-12%
